# KinaseGlo FLuc – Kinase-Glo luciferase inhibition (counter-screen); Q27757; Kinase-Glo luciferase, ATP luminescence, 8 min; Potency, µM (series often up to 38.3 µM), hits mostly inhibitors; 200,000 tested, 0.28% active; AID 1379; also: nearly all actives have a fitted effect of over 60% in size
#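 Compounds were added to a substrate mix at pH 7.2 (50 mM imidazole, 10 uM ATP, within the enzyme's linear range), followed by Kinase-Glo detection reagent; luminescence was measured after 8 minutes at ambient temperature.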
# ELG1 genotox – inducers of genotoxicity in HEK293T ELG1-luciferase cells; 330,000 tested, 1.3% active; Potency, µM (series often up to 46 µM), hits mostly activators; HEK293T ELG1-luciferase reporter, luminescence, 16 h; also: nearly all actives have a fitted effect of over 60% in size
#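 Quantitative HTS format in 1536-well plates. HEK293T ELG1-luciferase reporter cells receive test compound and are incubated 16 hr at 37 °C, 5% CO2; ONE-Glo added, 30 min room temperature, then luminescence read.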
# Rab9 promoter act – Rab9 promoter activation; AID 485297; 320,000 tested, 2.8% active; Huh7 Rab9 promoter-luciferase reporter, luminescence, 24 h; Potency, µM (series often up to 9.22 µM), actives largely listed as activators; also: nearly all actives have a fitted effect of over 60% in size
#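 Cells were plated at 1500 per well in reduced-serum medium with 10% FBS and left 2 h. Compound in DMSO was then added for 24 h at 37 °C. Reporter signal was read by luminescence after 10 min with luciferase detection reagent.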
# SMN2 splice enh – enhancers of SMN2 splice variant expression | Potency, µM (titrated, usually from 46.1 µM), usual class: activators | 210,000 tested, 2.8% active | AID 1458 | HEK293 SMN2-luciferase splicing reporter, luminescence, 30-36 h; also: nearly all actives have a fitted effect of over 55% in size
#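 HEK293 cells carry an SMN2 minigene-luciferase reporter in which exon 7 inclusion puts luciferase in frame. Cells were seeded at 2000 cells/well, attached for 10-12 hours, then exposed to compounds for 30-36 hours at 37C before ONE-Glo luminescence.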
# FLuc counter – counter-screen for miR-21 project: firefly luciferase inhibitors or activators | 360,000 tested, 6.9% active | Potency, µM (highest dose often 57.5 µM), hits mostly inhibitors | P08659 | AID 588342 | purified FLuc, Km substrates, luminescence inhibition; also: nearly all actives have a fitted effect of over 55% in size
# Target sequence (P08659 whole entry, looked up): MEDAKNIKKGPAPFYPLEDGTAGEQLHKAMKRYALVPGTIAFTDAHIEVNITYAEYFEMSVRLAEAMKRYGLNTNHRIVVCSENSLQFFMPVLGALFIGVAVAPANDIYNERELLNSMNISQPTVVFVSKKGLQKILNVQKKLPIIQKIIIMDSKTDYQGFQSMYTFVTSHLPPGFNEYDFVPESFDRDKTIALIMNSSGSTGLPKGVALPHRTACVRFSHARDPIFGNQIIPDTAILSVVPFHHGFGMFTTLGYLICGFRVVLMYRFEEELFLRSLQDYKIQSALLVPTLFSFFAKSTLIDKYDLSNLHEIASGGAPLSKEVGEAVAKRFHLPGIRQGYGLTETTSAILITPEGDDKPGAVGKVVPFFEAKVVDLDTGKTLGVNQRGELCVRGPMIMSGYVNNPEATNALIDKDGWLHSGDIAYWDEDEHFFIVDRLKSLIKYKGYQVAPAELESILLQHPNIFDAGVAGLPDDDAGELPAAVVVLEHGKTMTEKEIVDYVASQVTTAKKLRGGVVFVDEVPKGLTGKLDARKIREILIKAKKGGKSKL
#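 Biochemical qHTS of compounds, final roughly 60 µM downward over six points, against 10 nM purified firefly luciferase using Km concentrations of substrates (10 uM D-luciferin, 10 uM ATP) in Tris acetate pH 7.5 buffer; luminescence output.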
# NPC1 promoter act – activates the NPC1 promoter. Huh7 NPC1 promoter luciferase reporter, 24 h. Potency, µM (doses to about 9.22 µM), hits mostly activators. 320,000 tested, 2.4% active. AID 485313; also: nearly all actives have a fitted effect of over 60% in size
#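 NPC1 promoter–luciferase Huh7 cells; 24 h compound; luminescence.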
# Numbers stand for hits; . = inactive; ? = inconclusive; / = not tested or not shown; [ ] = another dose, or the depositor's remark. Compounds with a hit are over-represented: about 7.3% of the library has one in this group of screens. Calls follow the shape of the dose curve; as a rule, active = well fitted curve in the direction sought with a large enough effect; inconclusive = small, poorly fitted or top-dose-only effect, or another doubt; inactive = no such curve, though single readings can be large; an effect the other way counts as inactive or inconclusive.
SMILES,KinaseGlo FLuc,ELG1 genotox,Rab9 promoter act,SMN2 splice enh,FLuc counter,NPC1 promoter act
COCCN1CCN(C(=O)c2ccc3oc(CCCc4ccccc4)nc3c2)CC1,/,.,?,/,.,?
Cc1ccc(S(=O)(=O)C(CNC(=O)COc2ccccc2)c2ccco2)cc1 (configuration not stated),/,/,/,/,.,/
COc1cc2c(cc1OC)C(C)N(C(C)=O)CC2 (configuration not stated),.,?,.,0.631µM,.,.
Cc1ccc(/C=N/n2c(C)cc(C)c(C#N)c2=O)o1,.,.,.,.,.,.
COc1cccc(/C(C)=N/N=C(\C)c2cccc(OC)c2)c1,/,?,3.2µM,/,6.7µM,?
C=CCNC(=O)c1cc(-c2ccc3c(c2)OCO3)on1,/,?,0.56µM,/,2.1µM,0.45µM
COc1ccccc1OCC(=O)N(Cc1cccs1)C1CCS(=O)(=O)C1 (configuration not stated),/,/,/,.,.,/
O=C(Nc1ccccc1OC(=O)c1ccc(Cl)cc1)c1ccc(Cl)cc1,.,.,3.2µM,.,.,?
COc1ccccc1/C=N/NC(=O)c1ccc2c(c1)OCO2,/,.,.,/,6.7µM,.
Cc1ccc(C)c(OCC(=O)O/N=C(\N)c2cccnc2)c1,/,.,.,/,.,.
Cn1cccc1/C=N/NC(=O)c1cc2ccccc2cc1O,/,?,?,/,19µM,?
Cc1ccccc1OCC(=O)Nc1nnc(S(=O)(=O)N(C)c2ccccc2)s1,/,/,/,/,0.953µM,/
Cc1ccc(N/N=C2/CCCNC2=O)cc1,.,.,.,.,?,.
N#CCSc1ccc2nc(-c3ccccc3)cn2n1,/,?,2µM,/,7.6µM,2.8µM
O=C(N/N=C\c1ccncc1)c1ccc(Br)s1,/,.,.,/,15µM,.
Cc1ccc(S(=O)(=O)N(C)c2ccccc2C(=O)Nc2ccc3c(c2)OCCO3)cc1,/,.,.,/,.,.
COCC(=O)Nc1c(C(=O)Nc2cccc(OC)c2)oc2ccccc12,.,?,3.5µM,11µM,.,3.5µM
COc1cc2ccccc2cc1C(=O)Nc1ccc(O)cc1,/,10µM,2µM,/,1.1µM,1.4µM
COc1ccc(Nc2cc(C(=O)NCc3ccco3)c3ccccc3n2)cc1,.,.,.,.,.,.
CCCC/C=C/C(NC(=O)C(C)(C)C)c1ccccc1 (configuration not stated),.,/,/,.,/,/
O=C(NC(=S)Nc1ccc(N2CCCCC2)cc1)c1ccc2c(c1)OCCO2,.,?,.,.,?,.
NC(=O)C1CCN(c2nc(-c3cccc(N)c3)cs2)CC1,/,?,.,/,?,.
Nc1cc(-c2ccccc2)ccc1O,.,.,.,.,24µM,.
CCC(=O)Nc1nnc(-c2ccc(OC)cc2)o1,.,.,.,.,24µM,.
COc1ccc(N(C(=O)c2ccc(Cl)cc2)S(=O)(=O)c2ccc(C)cc2)cc1,/,/,/,.,.,/
SMILES,KinaseGlo FLuc,ELG1 genotox,Rab9 promoter act,SMN2 splice enh,FLuc counter,NPC1 promoter act
COC(=O)c1cc2oc3ccccc3c2n1CC(=O)Nc1cccc(SC)c1,/,/,/,.,.,/
CCOc1ccccc1Nc1ccc(N)cc1S(=O)(=O)O,.[7.66 µM],/,/,.[9.22 µM],/,/
Cc1cccc(N2CC(=O)N(c3cccc(C)c3)CC2=O)c1,.,.,.,.,.,.
CC1CCC(C(C)C)[C@H](O)C1 (some centres not stated),.,/,/,.,/,/
COc1ccc(C(=O)Nc2ccc(NC(=O)c3ccco3)c(Cl)c2)cc1OC,.,.,.,.,.,.
COc1cccc(C(=O)Nc2nnc(-c3cccs3)s2)c1,.,0.82µM,3.2µM,5.6µM,1.9µM,?
CCc1ccc(NC(=O)C(=S)NC2CCCCC2)cc1,/,8.2µM,0.63µM,/,3µM,0.79µM
COc1cccc(OCc2nc3ncc(Br)cc3[nH]2)c1,.,?,.,?,.,.
COc1cc(OC)cc(C(=O)O/N=C(\N)c2ccccn2)c1,/,?,0.63µM,/,6.7µM,0.89µM
O=C(N/N=C/c1ccc(-n2ccnc2)cc1)c1cccs1,/,?,?,/,12µM,?
O=C(Nc1ccc2c(c1)oc1ccccc12)N1CCOCC1,.,?,3.5µM,?,12µM,3.5µM
Cc1sc2nc(-c3ccccc3)oc(=O)c2c1C,/,.,.,/,5.4µM,.
Cc1cc(C)cc(NC(=O)Nc2ccc(-n3ccc(C(F)(F)F)n3)cc2)c1,/,.,.,/,.,?
COc1ccc(NC(=O)c2ccc3ccccc3c2)cc1,/,2.31µM,0.708µM,/,0.849µM,0.708µM
COc1ccc(NC(=S)Nc2ccccn2)cc1,/,?,2.51µM,/,13.5µM,3.16µM
Cc1cc(NC(=O)C(C)(C)C)cc(-c2nc3ncccc3o2)c1O,/,/,/,.,?,/
O=C(Nc1ccc2c(c1)OCO2)C1CC(c2ccccc2Cl)=NO1 (configuration not stated),.,?,2.51µM,.,.[2.3 µM],?
CC(C)Oc1ccc(CCC(=O)NNC(=O)c2ccccc2C(=O)O)cc1,/,.,.,/,.,.
CN(C)S(=O)(=O)c1cccc(C(=O)Nc2cc(Cl)ccc2O)c1,.,.,?,.,13µM,?

# Compound activity as filed in PubChem.
